PubChem BioAssay (NCATS)
Several values for one entry are separate records, joined by “and”; a condition that tells them apart may be missing. Equal values may be shown once. Results filed as inconclusive are left out. A structure can be active in one record and inactive in another. Activity calls are given as the source filed them. Calls follow the shape of the dose curve; as a rule, active = well fitted curve in the direction sought with a large enough effect; inconclusive = small, poorly fitted or top-dose-only effect, or another doubt; inactive = no such curve, though single readings can be large; an effect the other way counts as inactive or inconclusive.

Legend:
KB-3-1 = assay: Cytotoxic Profiling of Annotated Libraries Using Quantitative High-Throughput Screening (AID 1296008); conditions: Five cell lines viability, CellTiter-Glo ATP luminescence, 48-72 h; max response: active compounds read low; also: nearly all actives have a fitted effect of over 60% in size; also: potency is read from the fitted curve at half-maximal effect; as to max response: % is scaled to controls: 0 for no effect and ±100 for the full control effect
How it was run: (§1)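 Compounds were pin-transferred onto cells and incubated 48 or 72 hr at 37 degree Celsius, 95% humidity. CellTiter-Glo was added, plates sat 10 min at room temperature, then ATP-coupled luminescence was imaged as the viability read-out.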

NIH3T3 [1] = assay: as above; conditions: Five cell lines viability, CellTiter-Glo ATP luminescence, 48-72 h; max response: active compounds read low
How it was run: as §1

HACAT = assay: qHTS assay to identify novel small-molecules to repurpose for Merkel cell carcinoma treatment (AID 1296009); conditions: MCC and control cell lines, CellTiter-Glo viability, 72 h; at 44.8 µM (top of the series) unless noted; also: nearly all actives have a fitted effect of over 60% in size
How it was run: (§2)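 Viability readout: ATP luminescence (CellTiter-Glo) after 72 hr drug exposure at 37 degree celsius. Dose-response format was 8 points for NPC and 11 points for MIPE; data normalized to in-plate controls.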

HEK293T [2] = assay: as above; conditions: MCC and control cell lines, CellTiter-Glo viability, 72 h; series mostly up to 44.8 µM
How it was run: as §2

NIH3T3 [3] = assay: as above; conditions: MCC and control cell lines, CellTiter-Glo viability, 72 h; at 44.8 µM (top of the series) unless noted
How it was run: as §2

C33A = assay: Primary qHTS to identify gynecologic anti-cancer compounds using libraries of approved drugs and bioactive compounds (AID 1345084); conditions: Gynecologic cancer cell panel viability, ATPlite luminescence, 48 h; series mostly up to 57.5 µM; also: % is scaled to controls: 0 for no effect and ±100 for the full control effect; nearly all actives have a fitted effect of over 55% in size
How it was run: (§3)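 In this quantitative HTS, cell killing is estimated from loss of ATP-dependent luciferase light. Cells see five compound concentrations over a 48 h exposure.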

CAOV3 = assay: as above; conditions: Gynecologic cancer cell panel viability, ATPlite luminescence, 48 h; series mostly up to 57.5 µM
How it was run: as §3

CASKI = assay: as above; conditions: Gynecologic cancer cell panel viability, ATPlite luminescence, 48 h; series mostly up to 57.5 µM
How it was run: as §3

Es-2 = assay: as above; conditions: Gynecologic cancer cell panel viability, ATPlite luminescence, 48 h; series mostly up to 57.5 µM
How it was run: as §3

HeLa = assay: as above; conditions: Gynecologic cancer cell panel viability, ATPlite luminescence, 48 h; series mostly up to 57.5 µM
How it was run: as §3

Hek293T [4] = assay: as above; conditions: Gynecologic cancer cell panel viability, ATPlite luminescence, 48 h, control line for the selectivity index; series mostly up to 57.5 µM
How it was run: as §3

JEG-3 = assay: as above; conditions: Gynecologic cancer cell panel viability, ATPlite luminescence, 48 h; series mostly up to 57.5 µM
How it was run: as §3

OV90 = assay: as above; conditions: Gynecologic cancer cell panel viability, ATPlite luminescence, 48 h; series mostly up to 57.5 µM
How it was run: as §3

PA-1 = assay: as above; conditions: Gynecologic cancer cell panel viability, ATPlite luminescence, 48 h; series mostly up to 57.5 µM
How it was run: as §3

NS(=O)(=O)NCCNc1nonc1C(=Nc1ccc(F)c(Br)c1)NO
inactive: max response (KB-3-1) 4.58% and 8.99% | max response (NIH3T3 [1]) -8.59% and -38.3% | outcome (NIH3T3 [1]) | outcome (HACAT) | Potency (HEK293T [2]) | outcome (NIH3T3 [3]) | Potency (C33A) | Potency (CAOV3) | Potency (CASKI) | Potency (Es-2) | Potency (HeLa) | Potency (Hek293T [4]) | Potency (JEG-3) | Potency (OV90) | Potency (PA-1)

CCCCCCCCCCCC[n+]1ccc2ccccc2c1
active: Potency (KB-3-1) 14.6 µM

CN(C)CC/C=C1/c2ccccc2CSc2ccccc21
inactive: max response (KB-3-1) -13.6%

N[C@H]1C[C@H]1c1ccc(-c2cccc(O)c2)cc1
inactive: outcome (KB-3-1) | max response (NIH3T3 [1]) -6.35% | outcome (NIH3T3 [1]) | outcome (HACAT) | outcome (NIH3T3 [3]) | Potency (C33A) | Potency (CAOV3) | Potency (CASKI) | Potency (Es-2) | Potency (HeLa) | Potency (Hek293T [4]) | Potency (JEG-3) | Potency (OV90) | Potency (PA-1)

NC1CCC(N[C@@H]2C[C@H]2c2ccccc2)CC1 (stereo not given in full)
inactive: outcome (KB-3-1) | max response (NIH3T3 [1]) 3.03% | outcome (NIH3T3 [1]) | outcome (HACAT) | outcome (NIH3T3 [3]) | Potency (C33A) | Potency (CAOV3) | Potency (CASKI) | Potency (Es-2) | Potency (HeLa) | Potency (Hek293T [4]) | Potency (JEG-3) | Potency (OV90) | Potency (PA-1)

CC(O)CO (stereo not given)
inactive: max response (KB-3-1) -18.9%

COc1ccc(C[C@@H](C)NC[C@H](O)c2ccc(O)c(NC=O)c2)cc1
inactive: max response (KB-3-1) 2.59%

Cc1nn(C)c2c1C(c1ccc(C(F)(F)F)cc1)C(C#N)=C(N)O2 (stereo not given)
inactive: max response (KB-3-1) 9.42% | max response (NIH3T3 [1]) 1.84% | outcome (NIH3T3 [1]) | outcome (NIH3T3 [3]) | Potency (C33A) | Potency (CAOV3) | Potency (CASKI) | Potency (Es-2) | Potency (HeLa) | Potency (Hek293T [4]) | Potency (JEG-3) | Potency (OV90) | Potency (PA-1)

CC(C)C(=O)OCC(=O)[C@@]12O[C@H](C3CCCCC3)O[C@@H]1C[C@H]1[C@@H]3CCC4=CC(=O)C=C[C@]4(C)[C@H]3[C@@H](O)C[C@@]12C
inactive: max response (KB-3-1) -5.72%

C[C@]12C=CC(=O)N[C@@H]1CC[C@@H]1[C@@H]2CC[C@]2(C)[C@@H](C(=O)Nc3cc(C(F)(F)F)ccc3C(F)(F)F)CC[C@@H]12
inactive: max response (KB-3-1) 5.03%

Cc1c(-c2ccnn2C)cc(C(=O)NCc2ccc(S(C)(=O)=O)cn2)c(=O)n1-c1cccc(C(F)(F)F)c1
inactive: max response (KB-3-1) 2.1% and 7.91% | outcome (KB-3-1) | max response (NIH3T3 [1]) 0.936% and -17.4% and -7.73% | Potency (C33A) | Potency (CASKI) | Potency (Es-2) | Potency (HeLa) | Potency (Hek293T [4]) | Potency (JEG-3) | Potency (OV90) | Potency (PA-1)

Cc1cc(Nc2ncc(Cl)c(Nc3ccccc3S(=O)(=O)C(C)C)n2)c(OC(C)C)cc1C1CCNCC1
active: Potency (KB-3-1) 18.4 µM | Potency (NIH3T3 [1]) 23.4 µM
inactive: outcome (NIH3T3 [1]) | outcome (HACAT) | Potency (C33A) | Potency (CAOV3) | Potency (CASKI) | Potency (Es-2) | Potency (HeLa) | Potency (Hek293T [4]) | Potency (JEG-3) | Potency (PA-1)
